Assay results: PubChem BioAssay AID372 (MTDP, 2006)
Where “and” joins values, the source holds several entries; their conditions need not be identical. Equal entries are not always repeated. Hit rate of the full screen: of about 100,000 compounds, about 770 (0.77%) were called active. Shown is part of a subset that was picked to be rich in actives. A number with no mark means an inactive call. Cut-off read from the data, not from the text of the source: active = inhibition above about 50%; inactive = the rest.

target: Gag-Pol polyprotein (Human immunodeficiency virus type 1 group M subtype B (isolate HXB2)) (UniProt P04585); test: RNase H inhibition, HIV 1 Gag Pol polyprotein, FRET biochemical assay, screening (AID 372); settings: HIV-1 RT RNase H, FRET RNA/DNA substrate fluorescence; at 10 µM; stronger effect = higher value

Row | Structure (SMILES) | inhibition
1 | CCOc1cc(/C=C2\C(=O)NC(=O)N(c3ccc(Br)cc3)C2=O)ccc1OCC(=O)O | 8%
2 | O=C(/C=C/c1ccccc1)N1CCN(c2ccccc2)CC1 | 0%
3 | COc1ccc(-c2nc3cc(NC(=S)NC(=O)c4ccccc4C)ccc3o2)cc1 | 7%
4 | COc1ccccc1OCCOc1ccc(C=NNC(=S)Nc2ccccc2)cc1OC | 5%
5 | O=C(N/N=C/c1cc([N+](=O)[O-])ccc1Cl)c1cc2ccccc2o1 | 35%
6 | CCN(CC)c1ccc(/C=C2/C(=O)NC(=O)N(Cc3ccco3)C2=O)c(OC)c1 | 45%
7 | O=C(Cn1cc(/C=C2/C(=O)NC(=S)N(c3cccc(Cl)c3)C2=O)c2ccccc21)Nc1ccccc1 | 55% (active)
8 | O=C1c2ccccc2CCC1C1(O)C(=O)Nc2ccc(Br)cc21 (stereo not drawn) | 2%
9 | COC(=O)c1ccc(/C=C2\SC(=NCc3ccccc3)N(Cc3ccccc3)C2=O)cc1 | 59% (active)
10 | C=CCc1cccc2cc(C(=O)NNC(=O)c3ccc(OC)cc3)c(=O)oc12 | 1%
11 | COc1ccc(C(=O)NC(=S)Nc2nc(-c3ccccc3)cs2)cc1Cl | 16%
12 | O=C(O)CC1SC(=NC(=O)c2ccco2)N(c2ccccc2)C1=O (stereo not drawn) | 0%
13 | Cc1cc(-c2ccc(/C=C3/C(=O)NC(=O)N(Cc4ccco4)C3=O)o2)ccc1Br | 58% (active)
14 | O=C(Nc1ccccc1)c1ccc2c(c1)C(=O)N(c1cccc(N3C(=O)c4ccc(C(=O)Nc5ccccc5)cc4C3=O)n1)C2=O | 8%
15 | Cc1ccc2oc(-c3cccc(NC(=O)/C=C/c4ccco4)c3)nc2c1 | 6%
16 | COc1ccc(-n2sc3c(c2=S)-c2ccc(OC)cc2NC3(C)C)cc1 | 15%
17 | Cc1cc(Cl)ccc1OCC(=O)Nc1ccccc1C(N)=O | 7%
18 | O=C1NC(=S)S/C1=C\c1ccc(-c2ccc(Cl)c(C(=O)O)c2)o1 | 18%
19 | COc1ccc(C(=O)N/C(=C\c2cc(OC)c(OC)cc2[N+](=O)[O-])C(=O)Nc2ccc(C)cc2C)cc1 | 18%
20 | Cc1cc2nn(-c3ccccc3)nc2cc1NC(=O)/C=C/c1ccccc1 | 12%
21 | COc1cccc(NC(=O)c2ccc(C(C)(C)C)cc2)c1 | 11%
22 | CCCCSc1nnc(-c2ccc(Cl)cc2Cl)o1 | 3%
23 | COc1cc(C2CC(=O)NC(SCc3ccccc3)=C2C#N)ccc1O (stereo not drawn) | 6%
24 | Cc1ccc(/C=C2/SC(=S)N(CCCC(=O)Nc3cc(Cl)ccc3O)C2=O)cc1 | 16%
25 | COc1nc(Nc2ccccc2)nc(NC(C)(C)C)n1 | 7%

Row | Structure (SMILES) | inhibition
26 | COc1ccc(C=C2C(=O)NC(=S)NC2=O)cc1OC(=O)c1cccc2ccccc12 | 26%
27 | COc1cc([N+](=O)[O-])ccc1-c1ccc(C(=O)Nc2ccc(NC(C)=O)cc2)o1 | 26%
28 | O=C(Nc1cccc(Cl)c1)Nc1nc2ccc(Br)cc2s1 | 35%
29 | O=C(N/N=C/c1ccc(F)cc1)c1ccc(Cl)c(Cl)c1 | 4%
30 | COCCOC(=O)C1=C(C)NC(=O)CC1c1ccccc1Br (stereo not drawn) | 3%
31 | O=C(Nc1ccccc1)Nc1nnc(Cc2ccc(Cl)c(Cl)c2)s1 | 16%
32 | COc1ccc(/C=C2\SC(=S)NC2=O)cc1C | 65% (active)
33 | Cc1cc([N+](=O)[O-])ccc1-c1ccc(C(=O)Nc2ccc(I)cc2Cl)o1 | 24%
34 | COc1ccc(OC)c(N2C(=O)NC(=O)C(=Cc3cccs3)C2=O)c1 | 1%
35 | N=C1/C(=C/c2ccc(-c3ccccc3)o2)C(=O)N=C2SC(c3ccccc3)=NN12 | 2%
36 | Cc1ccc2nc(-c3ccc(NC(=S)NC(=O)c4cccc(F)c4)cc3)sc2c1 | 56% (active)
37 | Cc1ccc2[nH]c(=O)c(C(=O)/C=C/c3ccccc3Cl)c(-c3ccccc3)c2c1 | 55% (active)
38 | CCN1C(=O)/C(=C\c2ccc(O)c(O)c2)SC1=S | 81% (active)
39 | COc1cc([N+](=O)[O-])ccc1-c1ccc(/C=C2\C(=O)N(c3ccc(S(N)(=O)=O)cc3)N=C2C)o1 | 53% (active)
40 | CCCCCOC(=O)C1=C(C)NC(=O)NC1c1ccc(Br)cc1 (stereo not drawn) | 20%
41 | O=C(NC(=S)Nc1ccc(Br)cc1)c1ccc(Cl)cc1 | 1%
42 | O=C(COc1ccc2ccccc2c1)N/N=C\c1cc(O)c(O)c(Br)c1 | 73% (active)
43 | COc1ccc(CNC(=O)C(=O)Nc2ccccc2OC)cc1 | 44%
44 | O=C1c2ccccc2C(=O)N1CC(O)Cn1c2ccc(Br)cc2c2cc(Br)ccc21 (stereo not drawn) | 16%
45 | O=C(Nc1ccc2oc(-c3cccc(F)c3)nc2c1)c1sc2ccccc2c1Cl | 52% (active)
46 | COc1ccc2c(c1)N(C(=O)c1ccc(C(C)(C)C)cc1)C(C)(C)c1ssc(=S)c1-2 | 15%
47 | CCOc1ccc(C(=O)NC(=S)Nc2ccc(Cl)c(-c3nc4ccc(C)cc4o3)c2)cc1Cl | 18%
48 | COc1ccc(NC(=O)c2sc3cc(C)ccc3c2Cl)c(OC)c1 | 3%
49 | O=C(O)c1ccc(-c2ccc(/C=N/N3C(=O)C4C5C=CC(CC5)C4C3=O)o2)cc1 (stereo not drawn) | 2%
50 | COc1ccc(/C=N/c2sc(C)c(C)c2C#N)cc1 | 12%

Row | Structure (SMILES) | inhibition
51 | O=C(c1cc(Cl)ccc1Cl)N1CCN(c2ccccc2)CC1 | 5%
52 | COc1ccc2c(c1)c(=O)oc1cc(OCC(=O)c3ccc(F)cc3)ccc12 | 34%
53 | O=C1CC(NCc2ccc3c(c2)OCO3)C(=O)N1c1ccc(Cl)cc1 (stereo not drawn) | 8%
54 | Cc1c(C(=O)O)cccc1-n1c(C)ccc1C | 58% (active)
55 | Cc1ccc(NC(=O)C(C)SCc2ccccc2)c(C)c1 (stereo not drawn) | 13%
56 | CCc1ccc(C2=NN(c3ccccc3)C(c3cn(-c4ccccc4)nc3-c3cccnc3)C2)cc1 (stereo not drawn) | 20%
57 | CN(C)c1ccc(C(c2c[nH]c3ccccc23)c2c[nH]c3ccccc23)cc1 | 23%
58 | O=C(N/N=C/c1ccc(Cl)cc1Cl)c1cc(O)cc(O)c1 | 6%
59 | CC(=O)/C(=C1\NC(C)(C)Cc2ccccc21)c1ccccc1 | 3%
60 | CCOc1cc(CN2CCCCC2)ccc1OC | 19%
61 | CCOC(=O)c1sc(N/N=C/c2ccccc2C(F)(F)F)nc1C | 15%
62 | COc1cc(C=C2C(=O)NC(=O)NC2=O)ccc1OCc1c(C)no[n+]1[O-] | 6%
63 | Cc1ccc(-c2nc3cc(NC(=O)c4ccc([N+](=O)[O-])o4)ccc3o2)cc1Br | 54% (active)
64 | COc1ccc(NC(=O)c2ccc(CN3CCN(c4ccccc4)CC3)cc2)cc1 | 9%
65 | O=C(Nc1nnc(-c2ccc3c(c2)OCO3)s1)c1sc2ccccc2c1Cl | 5%
66 | Cc1ccc(C)n1-c1ccc(Cl)c(O)c1 | 41%
67 | C=CCNC(=S)Nc1ccc2nc3c4ccccc4c4ccccc4c3nc2c1 | 24%
68 | CCOc1ccc(C(=O)NC(=S)Nc2ccc(Br)cn2)cc1Cl | 56% (active)
69 | CCOC(=O)c1c(NC(=S)Nc2ccccc2)sc2c1CCCCC2 | 28%
70 | O=C(COc1ccc(Br)cc1Cl)Nc1cc(Cl)ccc1Cl | 8%
71 | COc1ccccc1-n1c(O)c(C=C2C=Nc3ccccc32)c(=O)[nH]c1=S | 7%
72 | COc1ccc(N2C(=O)/C(=C/c3ccc(O)c(OC)c3)SC2=S)cc1 | 26%
73 | COc1ccc(C(=O)NC(=S)Nc2ccc([N+](=O)[O-])cc2C)cc1Cl | 18%
74 | COC(=O)c1ccccc1NS(=O)(=O)c1ccc(Cl)cc1 | 12%
75 | O=C(CN1C(=O)c2cccc3cccc(c23)C1=O)OCc1ccc2c(c1)OCO2 | 53% (active)

Row | Structure (SMILES) | inhibition
76 | O=C(/C=C/c1ccccc1)NC(=S)Nc1ccc(NC(=O)c2cccs2)cc1 | 62% (active)
77 | CCc1ccccc1N1C(=O)NC(=O)/C(=C\c2ccc(N3CCCCC3)o2)C1=O | 9%
78 | CCOC(=O)c1ccc(NC(=S)NCCO)cc1 | 0%
79 | COc1cc(C=C2C(=O)N(c3ccc(C)cc3)C(=S)N(c3ccc(C)cc3)C2=O)ccc1O | 0%
80 | Cc1ccc(N2C(=O)/C(=C/c3ccc(F)cc3)SC2=S)cc1C | 6%
81 | CNC(=S)N/N=C/c1cccc(OCc2ccccc2F)c1 | 52% (active)
82 | CCCOC(=O)c1ccc(NC(=O)c2cccc([N+](=O)[O-])c2)cc1 | 17%
83 | O=C(N/N=C/c1ccc([N+](=O)[O-])cc1)c1ccccn1 | 7%
84 | COc1cc(/C=N/N2C(=O)C3C4C=CC(CC4)C3C2=O)cc(I)c1O (stereo not drawn) | 0%
85 | CCOC(=O)C1=c2s/c(=C\c3ccc(O)cc3)c(=O)n2C(N)=C(C#N)C1c1ccc(O)cc1 (stereo not drawn) | 67% (active)
86 | CCCc1sc(NC(=O)c2ccc(OC)cc2)nc1-c1ccc(Br)cc1 | 42%
87 | COc1ccccc1CNS(=O)(=O)c1ccc(Cl)cc1 | 0%
88 | CCOC(=O)C1=C(O)/C(=C/c2ccc(Br)cc2)SC1=Nc1ccccc1 | 5%
89 | CCOC(=O)c1ccc(NC(=O)Cc2ccccc2OC)cc1 | 8%
90 | Cc1cc(=O)[nH]c(SCC(=O)c2ccc(Br)cc2)n1 | 4% and 9%
91 | COc1ccccc1CC(=O)Nc1ccc(Br)cc1 | 38%
92 | O=C(CCc1ccccc1)Nc1cc(C(=O)O)cc(C(=O)O)c1 | 36%
93 | Oc1c(Cl)cc(Cl)cc1/C=N/N=C/c1cc(Cl)cc(Cl)c1O | 15%
94 | O=C(N/N=C/c1ccccc1Cl)c1cccc(Cl)c1 | 8%
95 | Cc1ccc(-c2nc3ccccc3o2)cc1NC(=O)Cc1ccccc1 | 18%
96 | COc1ccc(NC(=O)CSc2nc3ccc(N4C(=O)c5ccccc5C4=O)cc3s2)cc1 | 56% (active)
97 | O=C(/C=C/c1cccc([N+](=O)[O-])c1)Nc1ccc(-c2nc3ccccc3o2)c(O)c1 | 14%
98 | COc1ccc(/C=C2/C(=O)NC(=O)N(Cc3ccco3)C2=O)c2ccccc12 | 48%
